Assay results as given in PubChem BioAssay (NCI).
This is part of a sample that, as a whole, favours compounds with a hit. Of some 83,000 tested, about 20% had one in any assay.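 Interpretation: 100, growth as untreated; towards 0, rising growth inhibition; 0, no net growth; 0 to -100, cell death. Compounds scoring below 10 were considered active.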 Values without a mark were called inactive. Activity calls are given as the source filed them.

tested on: HL-60(TB) leukemia; assay: NCI-60 one-dose screen, 48 h (100 = growth as untreated, 0 = no growth, -100 = all killed); conditions: 10 µM unless noted

Row | SMILES | growth
1 | CNC(=O)c1cc(-c2ccc(NC(=O)Nc3ccc(N4CCOCC4)c(C(F)(F)F)c3)cc2)nc2cccnc12 | 25.2%
2 | Fc1ccccc1/C=C(/C1=NCCN1)n1cnc2ccccc21 | 94.5%
3 | CC(C)(C)c1cc(NC(=O)Nc2ccc(-c3cn4c5c(sc4n3)CCc3cn(CCCN4CCCCC4)cc3-5)cc2)no1 | -18.9% (active)
4 | Clc1ccc(CSc2nnc(-c3ccc(Cl)cc3)n2-c2ccccc2)cc1 | 90.9%
5 | O=C(CSc1cc[n+](CCCCO)c2ccccc12)n1ccc2ccccc21 | 106%
6 | Nc1ccccc1NC(=O)c1ccc(NC(=O)C/C=C/c2cccnc2)cn1 | 8.93% (active)
